In the library only some 2.4% were active in any assay of this set; here they are far more common.
Cruzain noTriton: cruzain (T. cruzi) inhibition without detergent | P25779 | purified cruzain, Z-FR-AMC fluorescence, no detergent | Potency, µM, for inactives: max response, negative = inhibition, most hits filed as inhibitors | 200,000 compounds, 2.3% hits | AID 1476;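 note: plate controls were enzyme without inhibitor for no effect and buffer without enzyme for full effect; nearly all actives have a fitted effect of over 40% in size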
Target sequence (P25779 123-467 limits assumed): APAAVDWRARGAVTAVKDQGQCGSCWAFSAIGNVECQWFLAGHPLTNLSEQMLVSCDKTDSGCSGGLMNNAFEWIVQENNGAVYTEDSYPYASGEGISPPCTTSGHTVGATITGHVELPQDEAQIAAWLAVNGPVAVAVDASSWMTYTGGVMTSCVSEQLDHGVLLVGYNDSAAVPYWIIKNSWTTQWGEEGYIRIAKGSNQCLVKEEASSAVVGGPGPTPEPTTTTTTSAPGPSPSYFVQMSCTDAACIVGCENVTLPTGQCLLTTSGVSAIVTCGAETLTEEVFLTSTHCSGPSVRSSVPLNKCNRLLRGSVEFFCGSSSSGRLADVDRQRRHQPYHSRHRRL
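Purified cruzain at 1.5 nM, pre-incubated 15 min with compound at room temperature in 100 mM sodium acetate pH 5.5, 5 mM DTT, 0.00005% Triton X-100. Reaction started with 2 uM Z-FR-AMC; AMC fluorescence increase over 60 s gives rate.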
Cruzain Triton: cruzain (T. cruzi) inhibition with detergent. P25779. purified cruzain, Z-FR-AMC fluorescence, 0.01% Triton. Potency, µM, without a hit: max response, negative = inhibition, actives largely listed as inhibitors. 200,000 compounds, 0.43% hits. AID 1478;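 note: plate controls were neutral wells for no effect and buffer without enzyme for full effect; nearly all actives have a fitted effect of over 40% in size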
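In this qHTS format, compounds are incubated with 1.5 nM cruzain for 15 min at room temperature before 2 uM Z-FR-AMC is added. Release of AMC is followed at 360/450 nm, and progress is taken as the 60 s fluorescence difference.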
An asterisk follows results filed as active; ? = inconclusive. Calls come from the whole dose curve; as a rule, active = well fitted curve in the direction sought with a large enough effect; inconclusive = small, poorly fitted or top-dose-only effect, or another doubt; inactive = no such curve, though single readings can be large; an effect the other way counts as inactive or inconclusive. Potency is the fitted concentration of half-maximal effect.

SMILES | Cruzain noTriton | Cruzain Triton
CC1=C(C(=O)Nc2ccc(C)cc2C)C(c2ccccc2[N+](=O)[O-])n2ncc(C(=O)Nc3ccccc3)c2N1 (stereo not given) | ? | -5%
CC(=O)NC(=S)Nc1ccc(NC(=O)c2cccs2)cc1 | -10% | 1%
O=C(CNC(=O)c1ccc(Cl)cc1)OCC(=O)c1ccc2c(c1)OCCO2 | 10µM* | 8.9µM*
Cc1ccc(-c2nnn(CC(=O)N(c3ccccc3)C(C(=O)NC3CCCC3)c3ccco3)n2)o1 (stereo not given) | 10µM* | 1%
Cc1ccc(C(=O)Nc2ccc(N3CCN(S(C)(=O)=O)CC3)cc2)cc1 | 16µM* | 5%
O=C(CSc1nc2ccccc2[nH]1)c1ccc(Cl)s1 | 10µM* | -4%
COc1ccc(-c2cc(=O)oc3cc(OCC(=O)c4cccc([N+](=O)[O-])c4)ccc23)cc1 | 25µM* | -8%
Cc1noc(C)c1-c1nc(Nc2ccc(F)cc2)c2ccccc2n1 | ? | 0%
CCc1ccc(-n2nc3ccc(NC(=O)COc4ccc(OC)cc4)cc3n2)cc1 | 12% | -1%
COc1cccc(C(=O)Nc2ccccc2-c2nc3ccccc3s2)c1 | 7% | 0%
O=C1CC(c2ccc(F)cc2)Cc2nc(N3CCc4ccccc43)ncc21 (stereo not given) | ? | -2%
O=C(CC1N=C2c3ccccc3N=C(SCC(=O)Nc3ccc(F)cc3)N2C1=O)NCc1ccco1 (stereo not given) | 5% | -1%
CCCCOC(=O)CCN1C(=O)/C(=C2\SC(=S)N(CCC(=O)OCCCC)C2=O)SC1=S | 13µM* | -20%
CCOc1ccc(S(=O)(=O)N2CCCCC2)c2ccccc12 | -5% | -1%
CCCC1=Nc2cc(C(=O)NCCc3ccc(OCC)cc3)ccc2Sc2ccccc21 | ? | -2%
Cc1cc(C(=O)Nc2sc3c(c2C#N)CCC(C)C3)cs1 (stereo not given) | ? | 3%
O=C(CSc1nc2ccccc2s1)NCCOc1ccccc1 | 0% | -5%
CC(=O)N1CCc2c(sc3c2c(=O)n(-c2ccc(F)cc2)c(=O)n3Cc2ccc(C#N)cc2)C1 | 7% | 0%
O=C(Oc1ccc(NC2=C(Cl)C(=O)c3ccccc3C2=O)cc1)c1ccc([N+](=O)[O-])cc1 | 13µM* | -3%
c1ccc(C2=Nn3c(nnc3-c3cc(-c4ccccc4)n[nH]3)SC2)cc1 | -6% | -7%
CCOc1ccc(C2Nc3cccc4cccc(c34)N2)cc1OC | -9% | -14%
Cc1ccc(NC(=O)Cn2c(=O)n(Cc3nc(C)no3)c(=O)c3cc4c(cc32)OCO4)c(Cl)c1 | 4% | -2%
CCOC(=O)c1sc(NC(=O)COc2ccccc2Cl)c(C(=O)OCC)c1C | -2% | -1%
Cc1cc(O)c(NC(=S)NC(=O)c2ccc(-c3ccc(Cl)cc3)o2)cc1C | 16µM* | 5%
Cn1c(SCC(N)=O)nc2c([nH]c3ccccc32)c1=O | 18% | -1%
SMILES | Cruzain noTriton | Cruzain Triton
CC(C)Oc1ccc(C(=O)N(Cc2ccco2)c2ccccn2)cc1 | 0% | -2%
COc1cc(C2C=C(C34CC5CC(CC(C5)C3)C4)NC(=S)N2)cc(OC)c1OC (stereo not given) | ? | 1%
COc1cccc(/C=C/c2nc(C#N)c(NCCN(C)C)o2)c1 | 20µM* | 25µM*
CC(=O)Nc1ccc(S(=O)(=O)NNC(=O)c2cc3c4ccccc4n(C)c3s2)cc1 | -20% | 22µM*
Cc1ccc(S(=O)(=O)N2Cc3ccccc3CC2C(=O)Nc2ccc3c(c2)OCO3)cc1 (stereo not given) | ? | -3%
Cn1c(=O)c(-c2ccccc2)nn2c3ccccc3nc12 | -19% | 2%
COc1ccc(-c2c(C#N)c(SCC(=O)Nc3ccccc3C)nc(C)c2C(=O)Nc2ccc(Cl)cc2)cc1 | -21% | 6%
O=C(c1ccc2c(c1)N(Cc1cccc(F)c1)C(=O)c1ccccc1S2)N1CCC2(CC1)OCCO2 | 30% | -2%
Cc1ccc(C)c(CN2C(=O)c3ccccc3S(=O)(=O)c3ccc(C(=O)N4CCc5ccccc54)cc32)c1 | 32µM* | -1%
O=C(O)c1cc2cc(Cl)cc(Cl)c2oc1=O | ? | -3%
O=C(O)c1cc[c]([Hg][S]c2ncnc3nc[nH]c23)cc1 | 18% | -1%
Cc1cc(SCC(=O)N2CCC(c3noc4ccc(F)cc34)CC2)nc2ccccc12 | -13% | -2%
COc1ccc(NC(=O)C2=C(C)Nc3nc(SCc4ccccc4C)nn3C2c2cc(OC)c(O)c(OC)c2)cc1 (stereo not given) | 10µM* | -4%
Cc1cccc2cc(CN(Cc3cccs3)Cc3nnnn3Cc3ccccc3)c(=O)[nH]c12 | 0% | -1%
COc1ccc(C2N3CC4(C)CN2CC(c2ccccc2)(C3)C4=O)cc1 (stereo not given) | 6% | -1%
COc1ccccc1OCc1nnc(SCC(=O)Nc2ccc(C)cc2)n1C | 8% | 3%
COc1cccc(/C=N/NC(=O)c2ccc(-c3ccccc3)cc2)c1O | 16µM* | 1%
COc1ccc(-c2cc3c(=O)n(CC(=O)Nc4ccc(Br)c(C)c4)ccn3n2)cc1OC | 3% | -1%
Cc1cccnc1Nc1nc(-c2ccc(O)cc2)cs1 | -6% | -6%
CCOc1ccccc1C(=O)NCc1ccc2c(c1)OCO2 | -8% | 2%
COc1cc(NC(=O)COC(=O)C2CC2)c(C)cc1[N+](=O)[O-] | -2% | -5%
COc1ccc(NC(=O)CSc2oc(-c3ccc(C)cc3)nc2S(=O)(=O)c2ccc(C)cc2)c(OC)c1 | -3% | 0%
CCOC(=O)c1c(C2COc3ccccc3O2)csc1N (stereo not given) | -6% | -7%
CCOc1ccc(S(=O)(=O)N2CCN(c3cc(Cl)ccc3Cl)CC2)c2ccccc12 | 10µM* | -2%
Cc1cccc(NC(=O)c2ccc3snnc3c2)c1 | 4% | -5%
SMILES | Cruzain noTriton | Cruzain Triton
CN(C)c1ccc(NC(=S)NC(=O)/C=C/c2ccc(Cl)cc2)cc1 | 5µM* | 5%
N#Cc1c(-n2ncnc2-c2ccc(Br)cc2)sc2c1CCCCC2 | 8% | -2%
CCOc1ccccc1Nc1sc(C(=O)c2ccccc2)c(N)c1S(=O)(=O)c1ccc(C)cc1 | ? | 2%
CC(=O)Nc1nonc1-c1nnc(SCC(=O)Nc2ccc(F)cc2F)n1-c1ccccc1 | 0% | -3%
COC(=O)c1sc2nc(SCc3ccccc3C)n(N)c(=O)c2c1C | 32µM* | -3%
COc1ccc(N2CCN(Cc3cc(=O)oc4ccc(C)cc34)CC2)cc1 | ? | 0%
Cc1ccc(/C=C/C(=O)Nc2sc3c(c2C#N)CCCC3)o1 | 7.9µM* | -5%
COc1cccc(CNC(=O)N2CCc3c(sc4c3CCCC4)C2c2ccc(F)cc2)c1 (stereo not given) | 6.3µM* | -2%
O=C(Nc1nc(-c2ccncc2)cs1)c1ccco1 | 16µM* | -12%
